Data on eight compounds can be found in PubChem BioAssay (EPA / NIEHS).

Values joined by “and” are separate entries in the source; they are usually repeats but may differ in a detail not shown here. Equal values may be shown once. Inconclusive results are not listed. The source holds several records for some structures; these can differ, active in one and inactive in another. Active and inactive are the calls of the source. The calls were made as follows, unless noted: active = hit-call score of the fitted dose curve at least 0.9, where 1 is the maximum; inconclusive = response in the unintended direction; inactive = score below 0.9.

In test [1] the test system is zebrafish Estrogen Receptor (ER2b), gene 317733. The experiment in a line: ATG_zfER2b_XSP2: Attagene TRANS-FACTORIAL Multi-Species (XSP2) HepG2 Assay for zebrafish Estrogen Receptor (ER2b) (AID 2283823).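 Also: fitted upward as reporter gain over DMSO so potency reflects activation.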 The gist of the method:
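Read-out: fluorescent reporter mRNA, measured by RT-PCR then capillary electrophoresis after HpaI digestion. HepG2 cells carried transiently transfected multi-reporter TRANS constructs (NR-Gal4 chimeras); 24 h chemical exposure; activity scored upward versus DMSO control.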

Test [2] relates to frog Androgen Receptor (AR), gene 399456. The experiment in a line: ATG_frAR_XSP2: Attagene TRANS-FACTORIAL Multi-Species (XSP2) HepG2 Assay for frog Androgen Receptor (AR) (AID 2283824).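 Also: reporter mRNA from GAL4-UAS units driven by Xenopus AR-Gal4 chimera; actives raise reporter signal above DMSO so AC50 reflects agonist-like induction.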 Summed up: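 Reporter transcript induction, read by RT-PCR with fluorescent capillary electrophoresis, in human liver HepG2 cells carrying an exogenous Xenopus AR-Gal4 fusion and GAL4-driven reporters; chemical exposure 24 hours, activity scored upward against DMSO controls.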

Test [3] deals with frog Estrogen Receptor (ER2), gene 100174814. The experiment in a line: ATG_frER2_XSP2: Attagene TRANS-FACTORIAL Multi-Species (XSP2) HepG2 Assay for frog Estrogen Receptor (ER2) (AID 2283828). The gist of the method: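 Induction of reporter mRNA, baseline set by DMSO, is the endpoint. The panel was run in transfected HepG2 cells over 24 h, with 3 nM 6-alpha-fluorotestosterone and 1.5 nM norgestrel present to stimulate androgen receptor.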

The target in test [4] is Peroxisome proliferator-activated receptor gamma (Homo sapiens) (UniProt P37231). The experiment in a line: ATG_hPPARg_XSP2: Attagene TRANS-FACTORIAL Multi-Species (XSP2) HepG2 Assay for human Peroxisome Proliferator-activated Receptor gamma (PPARg) (AID 2283829).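 Also: actives raise reporter mRNA above DMSO so AC50 reflects PPARg activation.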 Summed up:
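HepG2 cells transiently transfected with multiplexed GAL4-UAS reporter units for chimeric NR-Gal4 receptors, dosed 24 h. Reporter mRNA quantified by RT-PCR, 6-FAM labeling, HpaI digestion and capillary electrophoresis; gain-of-signal fitted against DMSO baseline.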

Test [5] has as its target mouse Peroxisome Proliferator-activated Receptor gamma (PPARg), Pparg (gene 19016) (UniProt P37238). The experiment in a line: ATG_mPPARg_XSP2: Attagene TRANS-FACTORIAL Multi-Species (XSP2) HepG2 Assay for mouse Peroxisome Proliferator-activated Receptor gamma (PPARg) (AID 2283830).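 Also: hits are gains in reporter mRNA above DMSO so AC50 marks activation.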 Summed up:
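Multiplexed TRANS reporter readout: after 24 h chemical exposure of transfected HepG2 cells (with 3 nM 6-alpha-fluorotestosterone, 1.5 nM norgestrel present), RNA reverse-transcribed, amplified, 6-FAM-labelled and resolved by capillary electrophoresis; mouse PPARg-Gal4 induction scored against DMSO.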

In test [6] the target is Nuclear receptor subfamily 1 group I member 2 (Mus musculus) (UniProt O54915). The experiment in a line: ATG_mPXR_XSP2: Attagene TRANS-FACTORIAL Multi-Species (XSP1) HepG2 Assay for mouse Pregnane X Receptor (PXR) (AID 2283831). The gist of the method:
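HepG2 cells transiently transfected with GAL4-UAS reporter units expressing chimeric NR-GAL4 proteins; reporter mRNA measured 24 h after dosing by RT-PCR with 6-FAM labelling and capillary electrophoresis, gain of signal relative to DMSO.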

For test [7], the system named is zebrafish Peroxisome Proliferator-activated Receptor gamma (PPARg), gene 557037. The experiment in a line: ATG_zfPPARg_XSP2: Attagene TRANS-FACTORIAL Multi-Species (XSP2) HepG2 Assay for zebrafish Peroxisome Proliferator-activated Receptor gamma (PPARg) (AID 2283833).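 Also: actives increase reporter signal over DMSO so AC50 reflects activation.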 Summed up: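 HepG2 cells transiently transfected with GAL4-UAS reporter units expressing a zebrafish PPARg–GAL4 chimera; compound exposure 24 h. Reporter mRNA quantified by RT-PCR with fluorescent labelling and capillary electrophoresis; gain of signal fitted relative to DMSO baseline.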

The test system of test [8] is turtle Thyroid Hormone Receptor, alpha (TRa), gene 101949057. The experiment in a line: ATG_trTRa_XSP2: Attagene TRANS-FACTORIAL Multi-Species (XSP1) HepG2 Assay for turtle Thyroid Hormone Receptor, alpha (TRa) (AID 2283834).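 Also: hits raise reporter mRNA over the DMSO baseline so AC50 marks activators.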 Summed up: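 HepG2 cells transiently transfected with multiplexed GAL4-UAS reporter units expressing chimeric NR-Gal4 proteins were dosed for 24 hours. Reporter mRNA was quantified by RT-PCR with 6-FAM labelling and capillary electrophoresis, gain of signal scored against DMSO.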

The target of test [9] is zebrafish Thyroid Hormone Receptor beta (TRb), thrb (gene 30607) (UniProt Q9PVE4). The experiment in a line: ATG_zfTRb_XSP2: Attagene TRANS-FACTORIAL Multi-Species (XSP1) HepG2 Assay for zebrafish Thyroid Hormone Receptor beta (TRb) (AID 2283836).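 As to AC50: potency for induction of reporter signal above DMSO so agonist direction.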 The gist of the method:
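Reporter transcripts were measured by RT-PCR with fluorescent primer extension and capillary electrophoresis, 24 h after chemical dosing of transiently transfected HepG2 cells. Activity was scored as upward signal versus DMSO baseline.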

Test [10] concerns the target frog Thyroid hormone Receptor alpha (TRa), thra-a (gene 397942) (UniProt P15204). The experiment in a line: ATG_frTRa_XSP2: Attagene TRANS-FACTORIAL Multi-Species (XSP2) HepG2 Assay for frog Thyroid hormone Receptor alpha (TRa) (AID 2283839).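 As to AC50: AC50 reflects induction of frog TRa-driven reporter mRNA above DMSO baseline.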 Summed up: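 HepG2 cells transiently transfected with multiplexed GAL4-UAS reporter units expressing chimeric frog TRα-Gal4; reporter mRNA read 24 h after dosing by RT-PCR, FAM-labelled primer extension, HpaI digest and capillary electrophoresis. Gain of signal fitted versus DMSO.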

Test [11] in a line: CPHEA_Stoker_NIS_Cytotoxicity: Cytotoxicity Assessment for CPHEA's Radioactive Iodide Uptake (RAIU) Assay for Sodium/Iodide Symporter (NIS) Inhibition, Stoker and Laws Labs (AID 2283897).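 As to AC50: active means loss of ATP signal versus DMSO meaning cytotoxicity.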 The gist of the method: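 CellTiter-Glo ATP luminescence gauged viability in HEK293T cells expressing human NIS after 2 h chemical exposure. Concentrations ran 0.001–100 uM in 0.5% DMSO; DMSO served as baseline for the loss-of-signal fit.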

Test [12] can be described thus: CEETOX_H295R_11DCORT_noMTC: CeeTox H295R High-throughput Steroidogenesis Assay for 11-Deoxycortisol (11DCORT), maximum tolerated concentration (MTC) filtered results only (AID 2283911; active = hit-call score of the fitted dose curve at least 0.9, where 1 is the maximum; inactive = score below 0.9). To be noted: actives raise or lower the signal. Summed up:
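HPLC-MS/MS read-out of 11-deoxycortisol after MTBE extraction of H295R medium. Cells: forskolin 10 uM pre-stimulation 48 h, chemical 48 h, 0.1% DMSO final. Bidirectional fit vs DMSO baseline; no MTC filtering.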

Test [13] in a line: CEETOX_H295R_OHPREG_noMTC: CeeTox H295R High-throughput Steroidogenesis Assay for OH-Pregnenolone (OHPREG), maximum tolerated concentration (MTC) filtered results only (AID 2283912; active = hit-call score of the fitted dose curve at least 0.9, where 1 is the maximum; inactive = score below 0.9). To be noted: actives raise or lower the signal. Summed up: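 Readout is HPLC-MS/MS quantification of 17alpha-hydroxypregnenolone released by forskolin-stimulated H295R cells over 48 h of chemical exposure, DMSO as baseline.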

Test [14] is described as follows: CEETOX_H295R_OHPROG_noMTC: CeeTox H295R High-throughput Steroidogenesis Assay for OH-Progesterone (OHPROG), maximum tolerated concentration (MTC) filtered results only (AID 2283914; active = hit-call score of the fitted dose curve at least 0.9, where 1 is the maximum; inactive = score below 0.9). As to conditions: actives raise or lower the signal. The gist of the method: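 Analysis uses all tested concentrations, without maximum-tolerated-concentration screening by MTT. H295R cells, forskolin-primed (10 uM, 48 h), receive chemical for 48 h; hormone in medium measured by HPLC-MS/MS, with bidirectional curve fitting against DMSO.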

Test [15] has as its system zebrafish Androgen Receptor (AR), gene 100005148. The experiment in a line: ATG_zfAR_XSP2: Attagene TRANS-FACTORIAL Multi-Species (XSP2) HepG2 Assay for zebrafish Androgen Receptor (AR) (AID 2283825).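 Also: hits raise reporter mRNA above DMSO so AC50 reflects agonist-type gain.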 The gist of the method:
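After 24 h compound exposure in medium with 3 nM 6-alpha-fluorotestosterone plus 1.5 nM norgestrel, HepG2 cells carrying zebrafish AR–GAL4 reporter constructs were assessed for reporter mRNA gain by RT-PCR and capillary electrophoresis.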

Test [16] addresses zebrafish Thyroid Hormone Receptor alpha (TRa), thraa (gene 30670) (UniProt Q98867). The experiment in a line: ATG_zfTRa_XSP2: Attagene TRANS-FACTORIAL Multi-Species (XSP1) HepG2 Assay for zebrafish Thyroid Hormone Receptor alpha (TRa) (AID 2283832).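 Also: actives raise zebrafish TRa-Gal4 reporter transcript above DMSO baseline.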 The gist of the method:
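Readout is reporter mRNA induction, quantified by RT-PCR and capillary electrophoresis with fluorescent labelling, after 24 h compound exposure of transiently transfected HepG2 cells carrying NR-Gal4 chimera reporters. Activity fitted upward relative to DMSO.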

In test [17] the target is human Thyroid hormone Receptor beta (TRb), THRB (gene 7068) (UniProt P10828). The experiment in a line: ATG_hTRb_XSP2: Attagene TRANS-FACTORIAL Multi-Species (XSP2) HepG2 Assay for human Thyroid hormone Receptor beta (TRb) (AID 2283840).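 Also: actives raise reporter mRNA so potency reflects agonist-like gain of signal.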 Summed up: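 HepG2 cells were transiently transfected with GAL4-UAS multiplexed reporter units expressing chimeric NR-Gal4 proteins, dosed 24 h; reporter mRNA was quantified by RT-PCR, fluorescent labeling, HpaI digestion and capillary electrophoresis, fitted for gain of signal versus DMSO.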
Chain of human Thyroid hormone Receptor beta (TRb), THRB (gene 7068) (P10828 whole entry, looked up, the tested form may be a part): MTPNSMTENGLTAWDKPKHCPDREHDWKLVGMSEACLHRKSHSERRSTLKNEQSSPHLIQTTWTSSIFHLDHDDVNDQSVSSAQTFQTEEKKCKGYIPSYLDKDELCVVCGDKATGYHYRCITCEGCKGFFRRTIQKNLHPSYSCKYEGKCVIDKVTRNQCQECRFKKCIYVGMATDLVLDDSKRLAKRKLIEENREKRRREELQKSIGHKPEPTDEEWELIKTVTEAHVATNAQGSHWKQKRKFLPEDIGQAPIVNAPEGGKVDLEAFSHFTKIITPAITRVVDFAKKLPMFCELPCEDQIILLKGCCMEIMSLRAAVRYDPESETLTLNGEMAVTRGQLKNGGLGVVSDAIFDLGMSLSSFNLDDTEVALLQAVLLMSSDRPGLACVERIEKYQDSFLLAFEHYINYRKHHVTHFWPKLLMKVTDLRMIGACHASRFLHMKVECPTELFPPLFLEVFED

A short description of test [18]: ATG_M_61_XSP2: Attagene TRANS-FACTORIAL Multi-Species (XSP2) HepG2 Assay for M61 Transcription Factor (Internal Marker) (AID 2283835; active = hit-call score of the fitted dose curve at least 0.9, where 1 is the maximum; inactive = score below 0.9;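 also: reporter mRNA of an internal background marker read by RT-PCR and capillary electrophoresis; active means a rise in signal above the DMSO baseline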). Summed up:
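Signal was mRNA induction detected as fluorescence after RT-PCR and capillary electrophoresis, analysed in the gain direction with DMSO as baseline. HepG2 cells transiently carrying reporter constructs received chemicals for 24 h.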

A short description of test [19]: ATG_XTT_Cytotoxicity_XSP2: Cytotoxicity Assessment in the Attagene TRANS-FACTORIAL Multi-Species (XSP2) HepG2 Assay (AID 2283837). The gist of the method: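 XTT-based cell number read-out in human HepG2 liver cells carrying transfected reporter units, measured 24 h after chemical dosing. Activity is signal loss versus DMSO baseline.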
For test [20], the target named is human Thyroid hormone Receptor alpha (TRa), THRA (gene 7067) (UniProt P10827). The experiment in a line: ATG_hTRa_XSP2: Attagene TRANS-FACTORIAL Multi-Species (XSP2) HepG2 Assay for human Thyroid hormone Receptor alpha (TRa) (AID 2283838). Summed up: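 Gain-of-signal in reporter mRNA, relative to DMSO, after 24 h dosing of transfected HepG2; quantitation by RT-PCR fragment analysis on capillary electrophoresis.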
Chain of human Thyroid hormone Receptor alpha (TRa), THRA (gene 7067) (P10827 whole entry, looked up, the tested form may be a part): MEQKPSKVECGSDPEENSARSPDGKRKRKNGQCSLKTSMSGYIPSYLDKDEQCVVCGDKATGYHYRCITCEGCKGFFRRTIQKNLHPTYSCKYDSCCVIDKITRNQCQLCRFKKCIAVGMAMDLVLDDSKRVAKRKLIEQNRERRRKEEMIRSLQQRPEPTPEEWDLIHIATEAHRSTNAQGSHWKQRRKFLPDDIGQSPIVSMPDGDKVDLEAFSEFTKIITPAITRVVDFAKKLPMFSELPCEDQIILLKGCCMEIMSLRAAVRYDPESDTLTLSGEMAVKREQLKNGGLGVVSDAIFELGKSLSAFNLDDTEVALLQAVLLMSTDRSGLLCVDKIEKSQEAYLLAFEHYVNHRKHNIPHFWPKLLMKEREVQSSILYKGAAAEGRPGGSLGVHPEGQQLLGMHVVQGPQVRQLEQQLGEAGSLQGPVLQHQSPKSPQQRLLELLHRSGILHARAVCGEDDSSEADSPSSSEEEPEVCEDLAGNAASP

Chain of Peroxisome proliferator-activated receptor gamma (Homo sapiens) (P37231 whole entry, looked up, the tested form may be a part): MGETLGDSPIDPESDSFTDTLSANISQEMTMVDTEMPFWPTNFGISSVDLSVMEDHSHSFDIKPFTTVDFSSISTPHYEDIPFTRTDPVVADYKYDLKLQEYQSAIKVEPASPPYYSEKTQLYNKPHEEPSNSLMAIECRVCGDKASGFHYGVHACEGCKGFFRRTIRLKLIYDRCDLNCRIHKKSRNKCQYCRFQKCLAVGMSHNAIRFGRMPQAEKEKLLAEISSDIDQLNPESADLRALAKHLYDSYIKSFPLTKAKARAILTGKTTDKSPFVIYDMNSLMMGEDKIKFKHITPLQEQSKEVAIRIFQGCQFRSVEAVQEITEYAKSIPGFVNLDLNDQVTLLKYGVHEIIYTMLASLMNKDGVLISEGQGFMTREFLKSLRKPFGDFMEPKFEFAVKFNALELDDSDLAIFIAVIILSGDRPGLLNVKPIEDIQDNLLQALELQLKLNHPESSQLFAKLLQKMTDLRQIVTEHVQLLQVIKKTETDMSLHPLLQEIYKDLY
Chain of frog Thyroid hormone Receptor alpha (TRa), thra-a (gene 397942) (P15204 whole entry, looked up, the tested form may be a part): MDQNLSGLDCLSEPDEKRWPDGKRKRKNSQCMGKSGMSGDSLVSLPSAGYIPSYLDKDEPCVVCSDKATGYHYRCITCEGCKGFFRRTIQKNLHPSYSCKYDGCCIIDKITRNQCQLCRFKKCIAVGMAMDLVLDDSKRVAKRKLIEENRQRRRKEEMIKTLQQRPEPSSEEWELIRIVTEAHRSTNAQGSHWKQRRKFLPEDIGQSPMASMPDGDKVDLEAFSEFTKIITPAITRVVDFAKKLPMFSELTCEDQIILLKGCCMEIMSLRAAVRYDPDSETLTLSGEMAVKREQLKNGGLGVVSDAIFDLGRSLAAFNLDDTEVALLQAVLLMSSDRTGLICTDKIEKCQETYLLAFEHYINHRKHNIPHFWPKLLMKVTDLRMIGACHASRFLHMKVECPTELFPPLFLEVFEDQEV
Chain of zebrafish Thyroid Hormone Receptor alpha (TRa), thraa (gene 30670) (Q98867 whole entry, looked up, the tested form may be a part): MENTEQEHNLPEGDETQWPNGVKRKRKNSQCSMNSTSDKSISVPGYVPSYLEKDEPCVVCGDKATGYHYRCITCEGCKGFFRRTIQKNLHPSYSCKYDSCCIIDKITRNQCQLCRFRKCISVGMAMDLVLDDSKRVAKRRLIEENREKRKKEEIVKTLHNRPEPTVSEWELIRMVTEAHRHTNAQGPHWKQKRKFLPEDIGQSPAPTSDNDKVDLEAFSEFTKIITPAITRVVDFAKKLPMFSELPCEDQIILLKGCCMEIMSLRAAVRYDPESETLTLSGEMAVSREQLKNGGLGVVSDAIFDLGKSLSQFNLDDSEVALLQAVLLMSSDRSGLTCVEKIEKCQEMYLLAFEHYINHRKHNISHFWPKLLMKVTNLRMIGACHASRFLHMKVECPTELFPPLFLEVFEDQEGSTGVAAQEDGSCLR
Chain of mouse Peroxisome Proliferator-activated Receptor gamma (PPARg), Pparg (gene 19016) (P37238 whole entry, looked up, the tested form may be a part): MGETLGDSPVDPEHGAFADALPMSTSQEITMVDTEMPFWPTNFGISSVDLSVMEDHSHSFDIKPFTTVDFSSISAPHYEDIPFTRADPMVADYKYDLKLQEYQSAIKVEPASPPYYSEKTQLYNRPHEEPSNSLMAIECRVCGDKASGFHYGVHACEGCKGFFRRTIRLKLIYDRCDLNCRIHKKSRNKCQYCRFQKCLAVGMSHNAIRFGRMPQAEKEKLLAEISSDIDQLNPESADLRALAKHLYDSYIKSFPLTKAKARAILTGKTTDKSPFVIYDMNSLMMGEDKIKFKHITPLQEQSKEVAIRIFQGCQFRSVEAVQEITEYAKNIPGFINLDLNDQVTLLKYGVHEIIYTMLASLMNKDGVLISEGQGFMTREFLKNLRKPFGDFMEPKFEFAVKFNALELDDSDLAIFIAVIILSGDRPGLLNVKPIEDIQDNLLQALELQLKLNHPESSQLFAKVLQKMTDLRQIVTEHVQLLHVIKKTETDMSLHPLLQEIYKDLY
Chain of Nuclear receptor subfamily 1 group I member 2 (Mus musculus) (O54915 whole entry, looked up, the tested form may be a part): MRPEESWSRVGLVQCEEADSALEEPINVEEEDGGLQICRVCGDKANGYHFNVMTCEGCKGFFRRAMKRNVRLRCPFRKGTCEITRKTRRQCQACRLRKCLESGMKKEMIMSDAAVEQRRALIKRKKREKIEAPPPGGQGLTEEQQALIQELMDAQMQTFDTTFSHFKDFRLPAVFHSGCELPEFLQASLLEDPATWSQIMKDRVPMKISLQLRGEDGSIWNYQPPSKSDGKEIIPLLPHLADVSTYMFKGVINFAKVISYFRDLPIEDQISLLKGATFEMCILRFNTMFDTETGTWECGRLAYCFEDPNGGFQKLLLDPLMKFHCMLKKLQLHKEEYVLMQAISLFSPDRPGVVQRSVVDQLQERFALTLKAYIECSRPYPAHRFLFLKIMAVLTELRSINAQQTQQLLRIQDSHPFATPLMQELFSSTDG
Chain of zebrafish Thyroid Hormone Receptor beta (TRb), thrb (gene 30607) (Q9PVE4 whole entry, looked up): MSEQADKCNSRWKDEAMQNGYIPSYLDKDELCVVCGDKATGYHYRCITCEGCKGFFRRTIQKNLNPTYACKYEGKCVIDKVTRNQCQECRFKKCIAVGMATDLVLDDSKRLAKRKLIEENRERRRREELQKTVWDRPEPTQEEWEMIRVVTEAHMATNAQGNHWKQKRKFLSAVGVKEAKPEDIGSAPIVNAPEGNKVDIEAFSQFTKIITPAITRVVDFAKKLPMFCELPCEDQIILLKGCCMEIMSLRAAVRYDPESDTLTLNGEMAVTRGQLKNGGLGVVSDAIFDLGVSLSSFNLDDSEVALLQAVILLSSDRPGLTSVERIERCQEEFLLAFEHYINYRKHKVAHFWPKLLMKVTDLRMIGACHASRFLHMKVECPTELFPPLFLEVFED

Consider `CCCCCCCCCCCCN`, for which the call in [1], in [2], in test [6], in test [7], in [8] and in [9] was inactive. In test [10], the outcome was inactive. Moreover, the half-maximal activity concentration (AC50) is 55.1 µM (active) in test [3]; 30 µM (active) and 11.9 µM (active) in [4]; 46.2 µM (active) and 37.7 µM (active) in [5].

In the case of `O=C1c2ccccc2C(=O)N1SC1CCCCC1`, in test [11], the AC50 was 79.4 µM (active).

In the case of `CC1CC(OC(=O)c2ccccc2O)CC(C)(C)C1` (stereo unspecified), the compound was called inactive in [12], in test [13] and in test [14].

Take `CCCCCCCCC`: in test [11], the outcome was inactive.

`CN(C)C(=N)N=C(N)N`: the result in test [1], in test [15], in [3], in [4], in [5] and in test [16] was inactive. Besides, the call in test [7], in test [8], in test [9], in test [10] and in [17] was inactive.

On to `O=c1cc(-c2ccccc2)oc2cc(O)cc(O)c12`, for which the AC50 in test [1] was 14.2 µM (active) and 5.28 µM (active); in [2], 1.19 µM (active); in test [3] it was 4.67 µM (active) and 2.26 µM (active); in [5], 7.92 µM (active) and 1.57 µM (active); in test [6] it was 12.3 µM (active) and 25.9 µM (active); in test [9], 100 µM (active). Also, the AC50 in test [20] was 10.9 µM (active) and 7.51 µM (active); in test [10], 26.2 µM (active) and 1.8 µM (active); in test [17] it was 100 µM (active). Also, the outcome in test [2], in [16], in test [7], in test [8], in [18] and in test [9] was inactive. In addition, the call in [19], in [17] and in test [11] was inactive.

With `CCCCCCCCCCCCCCCCCC(=O)OCC(CC)CCCC` (stereo unspecified), the result in test [11] was inactive.

For the compound `CCN(CC)CCOC(=O)c1ccc(N)cc1`, the result in test [11] was inactive.
